# Experimental data published in PubChem BioAssay (NCATS).
# “And” between values parts separate entries of the source, which are not always exact repeats. Identical values can stand only once. Results filed as inconclusive are left out. The source made the active and inactive calls. Unless noted, calls come from the whole dose curve; as a rule, active = well fitted curve in the direction sought with a large enough effect; inconclusive = small, poorly fitted or top-dose-only effect, or another doubt; inactive = no such curve, though single readings can be large; an effect the other way counts as inactive or inconclusive.
# System: astro (control astrocytes)
# Test: Drug repurposing screens with cells derived from glioblastoma tumor samples (AID 1345199); note: nearly all actives have a fitted effect of over 40% in size; note: potency is the fitted concentration of half-maximal effect; for activity, negative = cell killing: % is set by controls: 0 for no effect and ±100 for the full control effect
# Settings: viability, ATP luminescence, 48 h; series mostly up to 45.9 µM; activity, negative = cell killing: at the top concentration
# In short: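 Four patient lines of CD133+ GBM neurospheres were screened at several concentrations; hits were retested in those lines plus three slower-growing GBM lines, using 48-hour treatment and ATP-based viability.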
SMILES,"activity, negative = cell killing",Potency
COc1ccc2c(C(=O)c3ccc(Cl)cc3)c(C)n(CC(=O)O)c2c1,-29.6% (inactive),
CN1C(=O)[C@@H](NC(=O)c2cc3ccccc3[nH]2)N=C(c2ccccc2)c2ccccc21,-29.7% (inactive),
CNC(=O)NC(O)C(Cl)(Cl)Cl (centres undefined),-4.37% (inactive),
CN1C[C@@H](NS(=O)(=O)N(C)C)C[C@@H]2c3cccc4c3c(cn4C)C[C@H]21,-15.6% (inactive),
CC1=C2[C@H]3OC(=O)[C@@H](C)[C@@H]3CC[C@@]2(C)C=CC1=O,-4.17% (inactive),
CC(=O)OC1(c2ccccc2)CCN(CCc2ccccc2)CC1,-14.1% [at 108 µM] (inactive),
CCN(CC)C(C)C(=O)c1ccccc1 (centres undefined),-4.54% (inactive),
COc1cc(N)c(Cl)cc1C(=O)NC1CN2CCC1CC2 (centres undefined),-18.1% (inactive),
CCOP(=S)(OCC)O/N=C(\C#N)c1ccccc1,0.326% (inactive),
CC[C@H]1C[C@@H]2C[C@H]3c4[nH]c5ccc(OC)cc5c4CCN(C2)[C@@H]13,-23.6% [at 91.6 µM] (inactive),
COCC(=O)N(c1c(C)cccc1C)C(C)C(=O)OC (centres undefined),-8.34% (inactive),
C[N+]1(C)[C@@H]2CC[C@H]1CC(OC(=O)C(CO)c1ccccc1)C2 (some centres undefined),,inactive
CCOC(=O)c1cncn1C(C)c1ccccc1 (centres undefined),-11.7% [at 21.2 µM] (inactive),
NC(=O)OCCCc1ccccc1,-15% (inactive),
C[N+]1(CCC(C(N)=O)(c2ccccc2)c2ccccc2)CCCCC1,0.273% (inactive),
CCc1cc(OC)c(C[C@H](C)N)cc1OC,-5.4% [at 108 µM] (inactive),
CC[n+]1c(-c2ccccc2)c2cc(N)ccc2c2ccc(N)cc21,,8.91 µM (active) and 12.6 µM (active)
COc1cc(CC(C)N)c(OC)cc1Br (centres undefined),,inactive
COC(=O)C1=CCCN(C)C1,-9.57% (inactive),
CCC1(c2cnc[nH]2)Cc2ccccc2C1,,inactive
COP(=O)(OC)C(O)C(Cl)(Cl)Cl (centres undefined),-18% (inactive),
Cc1ccc(N=CN(C)C=Nc2ccc(C)cc2C)c(C)c1,-12.3% (inactive),
CCNc1nc(Cl)nc(NCC)n1,1.76% (inactive),
CCCCCCCCC(=O)NCc1ccc(O)c(OC)c1,-8.88% (inactive),
Cc1nc2ccccc2c(=O)n1-c1ccccc1Cl,-27.7% [at 91.6 µM] (inactive),
CC(Cc1ccccc1)NCc1ccccc1Cl (centres undefined),-9.9% (inactive),

# System: not listed separately
# Test: qHTS assay to identify inhibitors of the type 1 interferon - major histocompatibility complex class I in skeletal muscle: Counter screen cell viability and HiBit confirmation (AID 1347412); note: potency is the fitted concentration of half-maximal effect; nearly all actives have a fitted effect of over 60% in size
# Settings: iHSKM muscle cells + IFN-b, HiBiT or CellTiter-Glo, 24 h; HiBiT
# In short: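 CRISPR HLA-B*08:01-HiBit immortalized human myoblasts (C25cl48) stimulated with 4 ng/ml IFN-beta and compounds (12-point 1:3, top 46 uM final) for 24 h at 37 C. Duplicate plates read by HiBit lytic luminescence or CellTiter Glo ATP.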
row,SMILES,Potency
1,Cc1ccc([N+](=O)[O-])[c]2c1[O][Hg]2,6.25 µM (active)
2,C[C@@H]1C[C@@H]([C@H](O)CC2CC(=O)NC(=O)C2)C(=O)[C@@H](C)C1,701 nM (active) and 222 nM (active)
3,C[C@@H]1O[C@@H](O[C@@H]2C=C3CC[C@@H]4[C@H](CC[C@]5(C)[C@@H](c6ccc(=O)oc6)CC[C@]45O)[C@@]3(C)CC2)[C@H](O)[C@H](O)[C@H]1O,0.0125 µM (active)

# Molecular target: Nuclear receptor subfamily 1 group I member 2 (Rattus norvegicus) (UniProt Q9R1A7)
# Sequence (Q9R1A7 whole entry, looked up): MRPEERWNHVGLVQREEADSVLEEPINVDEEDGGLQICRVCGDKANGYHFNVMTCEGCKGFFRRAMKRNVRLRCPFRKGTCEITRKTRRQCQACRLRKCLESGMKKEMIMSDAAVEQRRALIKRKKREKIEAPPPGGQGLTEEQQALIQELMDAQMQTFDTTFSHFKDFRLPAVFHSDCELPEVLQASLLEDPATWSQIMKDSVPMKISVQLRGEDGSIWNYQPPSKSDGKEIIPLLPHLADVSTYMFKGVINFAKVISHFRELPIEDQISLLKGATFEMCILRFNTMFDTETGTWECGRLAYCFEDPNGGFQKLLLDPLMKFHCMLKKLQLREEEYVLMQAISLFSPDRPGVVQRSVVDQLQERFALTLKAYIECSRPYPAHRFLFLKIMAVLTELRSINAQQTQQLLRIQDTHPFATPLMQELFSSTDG
# Test: qHTS assay for small molecule activators of the rat pregnane X receptor (rPXR) signaling pathway (AID 651751; call rule not given here; note: 0% is about no effect)
# Settings: rPXR reporter cells, luciferase (One-Glo), 24 h
row,SMILES,max response
1,CCCCCCCCCCCC[N+](C)(C)CCOc1ccccc1,-13.8% (inactive)
2,O=C(CCl)c1ccc(Cl)cc1Cl,-0.907% (inactive)
3,O=C(NC(=O)c1c(F)cccc1F)Nc1cc(Cl)c(OC(F)(F)C(F)C(F)(F)F)cc1Cl (centres undefined),0.749% (inactive)
4,Oc1c(Br)cc(Br)cc1Br,8.69% (inactive) and -3.29% (inactive)
5,CCOP(=S)(OCC)O/N=C(\C#N)c1ccccc1,-0.568% (inactive)
6,CNC(=O)Oc1cccc2ccccc12,5.05% (inactive) and 2.44% (inactive)
7,COCC(=O)N(c1c(C)cccc1C)C(C)C(=O)OC (centres undefined),3.13% (inactive)
8,C[C@H]1C(=O)O[C@@H]2CCN3CC=C(COC(=O)[C@](C)(O)[C@]1(C)O)[C@H]23,0.678% (inactive)
9,CC[n+]1c(-c2ccccc2)c2cc(N)ccc2c2ccc(N)cc21,-4.84% (inactive)
10,COP(=O)(OC)C(O)C(Cl)(Cl)Cl (centres undefined),3.3% (inactive)
11,Cc1ccc(N=CN(C)C=Nc2ccc(C)cc2C)c(C)c1,4.54% (inactive)
12,CCNc1nc(Cl)nc(NCC)n1,-3.28% (inactive)
13,N#Cc1nn(-c2c(Cl)cc(C(F)(F)F)cc2Cl)c(N)c1S(=O)C(F)(F)F (centres undefined),-15% (inactive)
14,CCCCCCCCC(=O)NCc1ccc(O)c(OC)c1,2.01% (inactive)
15,COP(=S)(OC)Oc1ccc(Sc2ccc(OP(=S)(OC)OC)cc2)cc1,1.29% (inactive)
16,O=c1n(Cl)c(=O)n(Cl)c(=O)n1Cl,-5.15% (inactive)

# System: not listed separately
# Test: qHTS assay for small molecule activators of the human pregnane X receptor (PXR) signaling pathway (AID 720659; call rule not given here; note: 0% is about no effect)
# Settings: DPX-2 HepG2 CYP3A4-luciferase, 24 h; series mostly up to 92.3 µM; activation: at the top concentration
row,SMILES,activation
1,O=C(CCl)c1ccc(Cl)cc1Cl,5.47% (inactive)
2,CCC(=O)O[C@H]1CC[C@H]2[C@@H]3CCC4=CC(=O)CC[C@]4(C)[C@H]3CC[C@]12C,20.8% (inactive)
3,C[C@H]1C(=O)O[C@@H]2CCN3CC=C(COC(=O)[C@](C)(O)[C@]1(C)O)[C@H]23,6.67% (inactive)
4,CC[n+]1c(-c2ccccc2)c2cc(N)ccc2c2ccc(N)cc21,-8.2% (inactive)
5,Cc1ccc(N=CN(C)C=Nc2ccc(C)cc2C)c(C)c1,0% (inactive)
6,CCNc1nc(Cl)nc(NCC)n1,2.41% (inactive)
7,CCCCCCCCC(=O)NCc1ccc(O)c(OC)c1,1.01% (inactive)
8,COP(=S)(OC)Oc1ccc(Sc2ccc(OP(=S)(OC)OC)cc2)cc1,0% (inactive)
9,O=c1n(Cl)c(=O)n(Cl)c(=O)n1Cl,7.91% (inactive)
